Source: PubChem BioAssay
Peg3 imprint – induces erasure of genomic imprints in mouse ES cells | Potency, µM (doses to about 60.7 µM), for inactives: at the highest dose activity change, positive = activation, usual class: activators | 0.02% of 110,000 active | mouse ES Peg3-LacZ reporter, beta-gal luminescence, 40 h
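Imprint erasure is scored as LacZ activity from the silenced maternal Peg3 allele in feeder-free female ES cells cultured 40 h with LIF. Luminescence is normalized to in-plate negative controls and fitted to the Hill equation.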
p53ts 39C kill – kills p53ts cells at the nonpermissive temperature; 1.5% of 130,000 active; Potency, µM (top dose mostly 46.1 µM), inactives show at the top dose activity change, negative = cell killing, usual class: cytotoxic; H1299-p53A138V viability at 39C, ATP luminescence, 24 h; note: % is set by controls: 0 for no effect and ±100 for the full control effect; nearly all actives have a fitted effect of over 55% in size
p53ts 32C tox – p53ts cell cytotoxicity, permissive temperature | Potency, µM (highest dose often 46.1 µM), for inactives: top-dose activity change, negative = cytotoxicity, actives largely listed as cytotoxic | 0.93% of 130,000 active | H1299-p53A138V at 32C, ATP luminescence viability, 24 h;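 note: 0% = DMSO and -100% = full killing by reference compound; nearly all actives have a fitted effect of over 55% in size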
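ATP-content luminescence (ATPlite) read-out after 24 h compound exposure at 32C in H1299-p53A138V cells (600/well). Tested up to 46 uM. Normalized to DMSO (0%) and 100 uM tamoxifen (100% killing); Hill-fit AC50.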
IkB sig inh – suppresses IkB signaling in ABC-DLBCL reporter cells; ABC-DLBCL IkBa-CBG/CBR dual luciferase ratio, 4 h; response scale: scaled: untreated 0%, proteasome inhibitor 100%; Potency, µM (series often up to 57.1 µM), for inactives: at the highest dose IkBa stabilization activation; 0.04% of 110,000 active; AID 445; active = well fitted curve in the direction sought with a large enough effect in the signal ratio, not every such curve was filed as active; inconclusive = small, poorly fitted or top-dose-only effect, or a change in a side signal; the % refers to the signal ratio;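 note: the direction sought is a rising ratio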
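In this assay, an IκBα–CBG68 fusion accumulates when IKK-driven degradation is blocked; native CBR normalizes for cell number. OCI-Ly3 cells were treated 4 h with compound and doxycycline, then green and red light read after Chroma-Glo addition.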
Numbers without * were called inactive; ? = inconclusive; . = not tested or not shown; [ ] = dose if it differs, or a comment. The list is not random: actives were taken first. Their share in the collection is about 1.8%. Unless noted, calls come from the whole dose curve; as a rule, active = well fitted curve in the direction sought with a large enough effect; inconclusive = small, poorly fitted or top-dose-only effect, or another doubt; inactive = no such curve, though single readings can be large; an effect the other way counts as inactive or inconclusive. Potency is the fitted concentration of half-maximal effect.

SMILES	Peg3 imprint	p53ts 39C kill	p53ts 32C tox	IkB sig inh
Cc1ccc(-n2nc3c(N4CCC(C(=O)NC(C)c5ccccc5)CC4)nnc(C)c3c2C)cc1 (stereo not drawn)	-6%[10.9 µM]	16µM*	?	?
CCOCc1cc(CN2CCN(c3cccc(Cl)c3)CC2)c(O)c2ncccc12	?	3.2µM*	-7%	23%
CN1C[C@H](C(=O)N[C@]2(C)O[C@@]3(O)[C@H]4CCCN4C(=O)[C@@H](Cc4ccccc4)N3C2=O)C[C@H]2c3cccc4[nH]cc(c34)C[C@@H]21	.	.	.	1%[11.4 µM]
C=NC(C(=O)NC1C(=O)N2C1SC(C)(C)C2C(=O)O)c1ccccc1 (stereo not drawn)	2%	-3%	9%	.
CSc1ccc(/C=C/c2nc3ccccc3n2S(=O)(=O)c2ccc(Br)cc2)cc1	-22%[10.9 µM]	1.1µM*	3.2µM*	?
CCN(CCCNC(=O)CSc1cc(=O)n(CC)c2ccccc12)c1ccccc1	-8%[10.9 µM]	-17%	1%	?
COc1cccc(NC(CNS(=O)(=O)c2ccc(C)cc2)c2ccccc2)c1 (stereo not drawn)	-6%[10.9 µM]	?	11%	?
COc1ccccc1C(=O)OCc1cc(=O)n2c(C)csc2n1	-24%[10.9 µM]	0.13µM*	?	?
c1ccc(CCc2nn3c(-c4ccncc4)nnc3s2)cc1	4%	35%	24%	2%
CCCC(=O)Nc1cccc(-c2nc3cc(C)c(C)cc3o2)c1C	-19%[10.9 µM]	2.5µM*	2µM*	?
c1ccc(-c2nnc(-c3ccccn3)nn2)nc1	-56%	?	?	?
Cc1ccc(NC(=O)Cn2cc3c(n2)CCCC3)cc1Cl	-8%[10.9 µM]	-1%	-9%	-1%
O=C(CSc1nnc(-c2ccccc2F)o1)Nc1ccccc1Cl	11%[10.9 µM]	13µM*	?	8%
O=C(Nc1cccc(NC(=O)c2cccs2)c1)c1ccco1	-21%	-1%	-2%	14%
O=C1CC(c2ccc3c(c2)OCO3)Sc2nc3ccccc3n21 (stereo not drawn)	-31%	13µM*	13µM*	?
Cc1cccc(NC(=O)Cn2c(=O)n(CC3CCC(C(=O)NCCc4ccccc4)CC3)c(=O)c3ccccc32)c1 (stereo not drawn)	7%[10.9 µM]	-5%	20%	?
COCc1cc(=O)n2c(-c3ccc(C)cc3)n[nH]c2n1	-30%	10µM*	10µM*	?
CCc1ccc(Nc2nc3c(S(=O)(=O)c4cccc(Cl)c4)nnn3c3ccsc23)cc1	-11%[10.9 µM]	-10%	0%	-1%
Cc1ccc(C(=O)CC2(O)C(=O)N(CCc3ccccc3)c3ccc(Br)cc32)o1 (stereo not drawn)	-8%	4%	4%	?
CCCCNC(=O)c1ccc(Cc2nc3ccccc3[nH]2)cc1	.	-2%	-7%	.
CCCCC(=O)Nc1cccc(-c2cn3ccsc3n2)c1	-22%	-26%	?	-2%
CC(C)c1ccc(C2=CC(c3cccc(Cl)c3)n3c(nc4ccccc43)N2)cc1 (stereo not drawn)	-11%[10.9 µM]	?	?	?
O=C(O)C1CCCN1S(=O)(=O)c1cccc2cccnc12 (stereo not drawn)	-4%	3%	0%	4%
O=C(Cc1cc(=O)[nH]c(=O)[nH]1)NCC1CCCO1 (stereo not drawn)	-26%	20µM*	-10%	?
CN(C)CCCCNC(=O)c1ccc(-n2c(=O)c(=O)[nH]c3ccccc32)cc1	.	-7%	-10%	.
SMILES	Peg3 imprint	p53ts 39C kill	p53ts 32C tox	IkB sig inh
COc1ccc(C(=O)Nc2nc3ccccc3[nH]2)cc1OC	-41%	?	?	?
CCCCC#CC1C=CC(Oc2ccc(OC)cc2)C(CO)O1 (stereo not drawn)	.	-4%[9.22 µM]	2%[9.22 µM]	.
COc1cc(-c2noc(CN3CCN(c4ccccc4)CC3)n2)cc(OC)c1OC	7%[10.9 µM]	25µM*	-4%	6%
C[C@H]1CC[C@H]2C(=O)N3[C@H](c4ccc(Br)cc4)[C@@H](C)CC[C@H]3C(=O)N2[C@@H]1c1ccc(Br)cc1	.	-5%[9.22 µM]	4%[9.22 µM]	.
COc1ccc(-c2cc(C(=O)N3CCCCC3)no2)cc1OC	-38%	-23%	-20%	?
NC(=O)C1=CN([C@@H]2O[C@@H](COP(=O)(O)OP(=O)(O)OC[C@@H]3O[C@H](n4cnc5c(N)ncnc54)[C@@H](OP(=O)(O)O)[C@@H]3O)[C@H](O)[C@@H]2O)C=CC1	.	33%	34%	-5%
C/C(N=NC(=[SH+])SCc1ccccc1)=C1\C=CC=CN1.[Cl][Cu]	-51%[10.9 µM]	.	.	.
C=CC(=O)CC	32µM*	-8%	8%[1.84 µM]	3%
COc1cccc(-c2nccc(NCc3ccccc3)n2)c1	-13%	13µM*	20µM*	-1%[11.4 µM]
CN1C2CC(OC(=O)C(CO)c3ccccc3)C[C@@H]1[C@H]1OC21 (stereo partly drawn)	-11%	.	.	.
Cc1ccc(NC(=O)C2CCCN(S(=O)(=O)c3ccc4[nH]c(=O)ccc4c3)C2)cc1Cl (stereo not drawn)	-11%[10.9 µM]	-12%	-17%	1%
O=C(O)c1cccc(COc2ccccc2Cl)c1	-96%	13µM*	10µM*	?
Cc1ccc(C(=O)Nc2sc3c(c2C(=O)O)CCCCC3)o1	-93%	6.3µM*	7.9µM*	?
COc1ccccc1CNc1cc(-c2ccccc2OC)ncn1	-16%	?	13µM*	15%[11.4 µM]
CCOC(=O)CN(Cc1ccccc1)C(C(=O)NC1CCCCC1)c1ccccc1 (stereo not drawn)	11%[10.9 µM]	2.5µM*	-28%	?
CCCCC(CC)CN=C(N)NC(N)=NCCCCCCN=C(N)NC(N)=NCC(CC)CCCC (stereo not drawn)	-34%	?	16µM*	.
Cc1ccc(-c2nc(-c3ccccn3)no2)cc1Cl	-93%	2.5µM*	2µM*	?
CCc1nnc(NC(=O)Nc2ccccc2OC)s1	-8%	-6%	13%	1%
CCOc1ccccc1NC(=O)Cn1c(=O)n(-c2ccc(C)c(C)c2)c(=O)c2c(C)c(C(=O)N(C)C)sc21	25%[10.9 µM]	13µM*	-3%	-1%
COc1ccccc1N1CCN(c2ccc(-c3ccccc3)nn2)CC1	.	2µM*	3.2µM*	4µM*
COc1cccc(NC(=O)COc2ccccc2C(N)=O)c1	-79%	10µM*	16µM*	?
Cc1cc2oc(=O)cc(Cn3nnc(-c4ccc(Cl)cc4)n3)c2cc1C(C)C	.	4%	.	.
Cn1c2ccccc2c2c(C(=O)N3CCN(c4cccc(C(F)(F)F)c4)CC3)cn(C3CCCCC3)c(=O)c21	13%[10.9 µM]	6%	23%	3%
Cc1nn(-c2ccccc2Cl)c(Cl)c1/C=N/Nc1cccc(C(=O)O)c1	.	11µM*	11µM*	.
Fc1ccc(C2=NC(c3cccc(C(F)(F)F)c3)=Nc3ccccc3N2)cc1	-13%[10.9 µM]	?	0%	2%
C[C@@H](c1ccccc1)N1C(=O)[C@H]2[C@H]3[C@H](O)[C@H](O)C/C(=N/OCc4ccccc4)[C@H]3CC[C@@H]2C1=O	.	5%[9.22 µM]	-1%[9.22 µM]	.
